Compounds with a hit are over-represented: about 7.2% of the library has one in this group of screens.
NIH3T3 tox: cytotoxic compounds in NIH 3T3 cells; NIH 3T3 viability, CellTiter-Glo ATP luminescence, 48-72 h; Potency, µM (doses to about 96.7 µM), hits mostly inhibitors; 4.3% of 94,000 active; AID 1345082; also: nearly all actives have a fitted effect of over 55% in size
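Cytotoxicity was measured by CellTiter-Glo ATP luminescence after 48 or 72 h compound exposure at 37 °C. Mouse NIH 3T3 fibroblasts were seeded at 400 cells/well and dosed by 23 nL pin transfer.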
HEK293 viab: cell viability loss counter-screen; Potency, µM (series often up to 57.1 µM), most hits filed as cytotoxic; AID 1671193; HEK-293-SNCA-luc viability, GF-AFC fluorescence, 24 h; 0.12% of 150,000 active; also: nearly all actives have a fitted effect of over 30% in size
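HEK-293-SNCA-luc cells (1500/well) plated 24 h, then exposed 24 h to a dilution series; GF-AFC added 30 min at 37C, fluorescence 405/540 nm; normalised to medium-only and DMSO wells, Hill fit.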
NPR1 antag: blocks ANP-stimulated signaling of human Npr1 receptor; HEK293 hNpr1 GloSensor cGMP, ANP-stimulated luminescence; Potency, µM (titrated, usually from 46.3 µM), usual class: inhibitors; 1.6% of 76,000 active; AID 1347048; calls by dose curve; also: nearly all actives have a fitted effect of over 60% in size
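Compound pre-incubated 30 min at room temperature on GloSensor-loaded HEK293 cells stably carrying hNpr1 and the pGS-40F cGMP biosensor. Stimulation uses hNppA at 0.1 nM final; luminescence is taken at baseline and 20 min post-agonist.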
SNCA expr inhib: reduces expression of the alpha-synuclein gene; HEK-293 SNCA-luciferase knock-in, luminescence, 24 h; Potency, µM (series often up to 57.2 µM), hits mostly inhibitors; 0.17% of 140,000 active; AID 1671194; also: nearly all actives have a fitted effect of over 45% in size
HEK cytotox: kills HEK 293 cells; 6.6% of 94,000 active; HEK 293 viability, ATP luminescence (CellTiter-Glo), 48-72 h; Potency, µM (doses to about 115 µM), actives largely listed as inhibitors; also: nearly all actives have a fitted effect of over 60% in size
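HEK 293 seeded at 250 cells/well receive compound via pintool. After 48 or 72 hr at 37 degree Celsius, 5% CO2 and 95% humidity, CellTiter-Glo is dispensed and luminescence read following 10 min at room temperature.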
Luciferase inh: blocks purified firefly luciferase enzyme activity; Potency, µM (top dose mostly 115 µM), actives largely listed as inhibitors; 2.5% of 76,000 active; AID 1347043; P08659; purified P. pyralis luciferase, luminescence, biochemical; also: nearly all actives have a fitted effect of over 65% in size
Target sequence (P08659 whole entry, looked up): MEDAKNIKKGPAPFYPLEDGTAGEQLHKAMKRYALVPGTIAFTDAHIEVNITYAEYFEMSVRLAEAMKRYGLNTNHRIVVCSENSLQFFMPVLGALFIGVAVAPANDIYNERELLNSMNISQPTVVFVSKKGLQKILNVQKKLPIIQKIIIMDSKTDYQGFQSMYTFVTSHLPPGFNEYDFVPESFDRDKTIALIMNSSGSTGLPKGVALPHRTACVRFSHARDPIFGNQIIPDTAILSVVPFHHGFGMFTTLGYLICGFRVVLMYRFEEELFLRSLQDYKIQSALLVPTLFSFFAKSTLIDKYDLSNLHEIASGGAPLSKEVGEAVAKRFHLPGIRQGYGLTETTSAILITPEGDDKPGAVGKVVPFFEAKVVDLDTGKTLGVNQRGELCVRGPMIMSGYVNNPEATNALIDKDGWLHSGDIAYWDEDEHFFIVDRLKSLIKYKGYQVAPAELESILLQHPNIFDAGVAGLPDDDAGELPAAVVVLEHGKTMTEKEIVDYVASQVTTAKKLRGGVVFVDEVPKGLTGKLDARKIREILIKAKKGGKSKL
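Luminescence read by CCD imaging after purified firefly luciferase (10nM final) was added to substrate buffer holding 10uM D-luciferin and 10uM ATP, pH 7.5, pre-dosed with compound.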
Of the large screens only hits and unclear results are named; the others gave an inactive call. Unless noted, calls follow the shape of the dose curve; as a rule, active = well fitted curve in the direction sought with a large enough effect; inconclusive = small, poorly fitted or top-dose-only effect, or another doubt; inactive = no such curve, though single readings can be large; an effect the other way counts as inactive or inconclusive.

Cc1ccc(C(=O)Nc2ccc3c(N4CCOCC4)ncnc3c2)cc1F	NIH3T3 tox 11µM, HEK cytotox inconclusive, Luciferase inh inconclusive
O=C(c1ccc2c(c1)OCO2)N1CCC(N2Cc3ccccc3C2=O)CC1	none (no result: NPR1 antag, Luciferase inh)
CC(=O)N1CCC(N2C[C@@H]3C[C@H]2C(=O)N(Cc2ccc(OC(F)(F)F)cc2)c2ccccc2O3)CC1	NIH3T3 tox inconclusive, HEK cytotox inconclusive
Cc1noc2c(NC3CCN(C)CC3)cc(-c3ccc(F)cc3)nc12	NIH3T3 tox 10µM, HEK cytotox 63.1µM
COc1ccc(-c2cc(N3CCC(NC(=O)c4cccc(N(C)C)c4)C3)n[nH]2)cc1 (configuration not stated)	NIH3T3 tox inconclusive, HEK cytotox inconclusive, Luciferase inh inconclusive
COC(=O)[C@@H]1Cc2ncn(Cc3ccc(Cl)cc3)c2CN1C(=O)c1ccccc1	none
CCOCCNC(=O)CNC(=O)c1cccc(-c2ccc(SC)cc2)c1	NIH3T3 tox inconclusive, HEK cytotox inconclusive (no result: NPR1 antag, Luciferase inh)
CCC1Oc2ccc(NC(=O)c3ccc([N+](=O)[O-])cc3)cc2CN(C(C)CC)C1=O (configuration not stated)	NIH3T3 tox inconclusive, HEK cytotox 22µM
Cn1ncc2c(C(=O)N3CCN(Cc4ccccc4)CC3)cc(-c3ccccc3C(F)(F)F)nc21	NIH3T3 tox inconclusive, HEK cytotox 45µM (no result: HEK293 viab, NPR1 antag, SNCA expr inhib, Luciferase inh)
COc1cccc(CNC(=O)c2ccc3nnc(-c4cccc(C(F)(F)F)c4)n3c2)c1	NIH3T3 tox inconclusive, SNCA expr inhib inconclusive, HEK cytotox 45µM (no result: NPR1 antag, Luciferase inh)
O[C@H]1[C@H](NCc2ccc(OC(F)(F)F)cc2)[C@H]2CO[C@H](O2)[C@@H]1N1CCC(Cc2ccccc2)CC1	NIH3T3 tox inconclusive, NPR1 antag inconclusive, HEK cytotox 45µM
CC1(C(=O)Nc2ccncc2)CCCc2cnc(Nc3ccccc3)nc21 (configuration not stated)	NIH3T3 tox inconclusive, HEK cytotox inconclusive
CC1Oc2ccc(NC(=O)c3ccccc3)cc2CN(Cc2ccc(Cl)cc2)C1=O (configuration not stated)	NIH3T3 tox inconclusive, HEK293 viab inconclusive, HEK cytotox 8.9µM
CCN1c2cc(C(=O)Nc3ccc(Oc4ccccc4)cc3)ccc2C(=O)N2CCCCC21 (configuration not stated)	NIH3T3 tox 32µM, SNCA expr inhib inconclusive, HEK cytotox inconclusive
CNC(=O)CCn1ncc2cc(OCc3ccccc3-c3cncc(OC)c3)ccc21	NIH3T3 tox inconclusive, HEK cytotox 79µM, Luciferase inh 22µM
COc1ccc(Nc2ccnc(N3CCC(NC(=O)N(C)C)CC3)n2)cc1	NIH3T3 tox inconclusive, HEK cytotox inconclusive (no result: NPR1 antag, Luciferase inh)
COc1ccc(-c2cc(N3CCN(C(=O)c4ccc(C)cc4C)CC3)n[nH]2)cc1	NIH3T3 tox inconclusive, NPR1 antag inconclusive, HEK cytotox 40µM
CN(C)C(=O)N1CCCC(c2nnc3n2CCNC3)C1 (configuration not stated)	none (no result: NPR1 antag, Luciferase inh)
O=C1[C@@H]2C[C@@H](CN2C2COC2)Oc2ccccc2N1Cc1ccc(OC(F)(F)F)cc1	NIH3T3 tox inconclusive, HEK cytotox 100µM
Cc1ccc(-c2cc3c(=O)n(CCNC(=O)c4ccc(F)c(F)c4)ccn3n2)cc1C	HEK293 viab inconclusive
c1cc(-c2noc([C@@H]3Cc4nc[nH]c4CN3CC3CCCCC3)n2)ccn1	NIH3T3 tox 79µM, HEK cytotox inconclusive
CCOC(=O)c1ccc(N2C(=O)c3n[nH]c(-c4cccs4)c3C2c2ccc(Cl)cc2Cl)cc1 (configuration not stated)	HEK293 viab 22µM, SNCA expr inhib inconclusive (no result: NIH3T3 tox, NPR1 antag, HEK cytotox, Luciferase inh)
O=C1COCC2(CN(Cc3ccsc3)C2)CN1Cc1cccc(OC(F)(F)F)c1	NIH3T3 tox 45µM, HEK cytotox 63µM
O=C(NC1CCCCC1)N1Cc2[nH]cnc2C[C@H]1c1nc(-c2ccccc2)no1	NIH3T3 tox 28µM, HEK cytotox inconclusive, Luciferase inh 45µM
COc1ccc(CC(=O)N2CC3(Cc4ccccc4N(C(C)=O)C3)C2)cc1	none
CCC(C)NC(=O)C(C)N1C(=O)COc2ccc(C(=O)COc3ccc(OC)cc3)cc21 (configuration not stated)	none
COc1ccc(F)cc1-c1cccc(C(=O)NCCNC(=O)c2cccnc2)c1	NIH3T3 tox 35.5µM, HEK cytotox inconclusive (no result: HEK293 viab, NPR1 antag, SNCA expr inhib, Luciferase inh)
Cn1cc(-c2ccc3c(n2)CN(Cc2ccccc2)C(=O)CO3)cn1	NIH3T3 tox 40µM, HEK cytotox inconclusive
COc1ccc(NC(=O)C2(C)CCCc3cnc(Nc4cccnc4)nc32)cc1 (configuration not stated)	NIH3T3 tox 35µM, HEK293 viab inconclusive

Screening data deposited in PubChem by National Center for Advancing Translational Sciences (NCATS).
